This passage reports outcome and AC50 results from PubChem BioAssay (EPA / NIEHS).

Records with an inconclusive call do not appear. Active and inactive are the calls of the source. How the source made its calls: active means hit-call score of the fitted dose curve at least 0.9, where 1 is the maximum; inconclusive means response in the unintended direction; inactive means score below 0.9.

In experiment [1] the target is Estrogen receptor (Homo sapiens) + Estrogen receptor beta (Homo sapiens) (UniProt P03372+Q92731). Description: OT_ER_ERaERb_1440: Odyssey Thera (OT) 24-hour HEK293T Protein-Complementation Assay for Estrogen Receptor-alpha/-beta Homodimer (AID 2283356).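 Further: heteromer of ER alpha and ER beta binding domains; hits raise reporter fluorescence and both agonists and antagonists give an increase.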 The method, boiled down: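 24 h exposure; HEK293T PCA cells with ERα/ERβ LBD fragments; signal rise in nuclear or whole-cell fluorescence over vehicle.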
Chain of Estrogen receptor (Homo sapiens) + Estrogen receptor beta (Homo sapiens) (P03372 whole entry, looked up, the tested form may be a part): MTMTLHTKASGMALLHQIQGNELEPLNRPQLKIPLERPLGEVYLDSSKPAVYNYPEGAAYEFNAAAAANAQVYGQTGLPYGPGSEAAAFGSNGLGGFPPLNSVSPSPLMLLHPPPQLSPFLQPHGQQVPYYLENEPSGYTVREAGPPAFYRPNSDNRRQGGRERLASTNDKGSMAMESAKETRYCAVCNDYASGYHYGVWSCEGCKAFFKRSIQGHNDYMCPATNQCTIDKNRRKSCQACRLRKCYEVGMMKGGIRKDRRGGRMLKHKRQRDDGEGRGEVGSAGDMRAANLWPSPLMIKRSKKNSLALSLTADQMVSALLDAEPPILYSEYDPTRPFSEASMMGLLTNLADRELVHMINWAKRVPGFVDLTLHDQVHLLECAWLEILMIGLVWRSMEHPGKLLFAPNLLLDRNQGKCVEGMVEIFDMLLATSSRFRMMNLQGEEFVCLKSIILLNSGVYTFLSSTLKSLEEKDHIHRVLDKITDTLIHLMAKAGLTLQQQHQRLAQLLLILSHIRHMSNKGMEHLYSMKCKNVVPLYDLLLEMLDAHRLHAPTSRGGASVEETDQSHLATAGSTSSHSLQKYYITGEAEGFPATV
Chain of Estrogen receptor (Homo sapiens) + Estrogen receptor beta (Homo sapiens) (Q92731 whole entry, looked up, the tested form may be a part): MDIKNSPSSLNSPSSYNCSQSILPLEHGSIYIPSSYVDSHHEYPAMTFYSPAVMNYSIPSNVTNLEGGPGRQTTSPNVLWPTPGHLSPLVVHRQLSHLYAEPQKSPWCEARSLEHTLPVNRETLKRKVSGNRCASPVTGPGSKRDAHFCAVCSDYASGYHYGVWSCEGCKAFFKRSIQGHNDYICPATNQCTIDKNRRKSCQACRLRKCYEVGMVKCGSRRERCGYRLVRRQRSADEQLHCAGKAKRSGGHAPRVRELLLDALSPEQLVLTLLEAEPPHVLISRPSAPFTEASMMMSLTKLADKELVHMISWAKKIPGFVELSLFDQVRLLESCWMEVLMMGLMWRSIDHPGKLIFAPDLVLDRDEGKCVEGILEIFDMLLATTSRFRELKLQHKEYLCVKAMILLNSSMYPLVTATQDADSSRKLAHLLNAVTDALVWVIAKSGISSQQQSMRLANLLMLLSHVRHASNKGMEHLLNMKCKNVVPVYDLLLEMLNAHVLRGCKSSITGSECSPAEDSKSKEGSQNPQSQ

In experiment [2] the target is Estrogen receptor beta (Homo sapiens) (UniProt Q92731). As to the kind of experiment: OT_ER_ERbERb_0480: Odyssey Thera (OT) 8-hour HEK293T Protein-Complementation Assay for Estrogen Receptor-beta/-beta Homodimer (AID 2283357).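 Further: active means signal gain over DMSO baseline.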 In a few lines:
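ER-beta LBD homodimer PCA stably expressed in HEK293T; 8 h compound exposure, then formaldehyde fixation and Draq5 staining. Gain in nuclear/cytoplasmic fluorescence intensity versus DMSO vehicle, read on laser scanning cytometer.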

In experiment [3] the target is Nuclear receptor subfamily 1 group I member 2 (Homo sapiens) (UniProt O75469). Description: NVS_NR_hPXR: NovaScreen (NVS) Nuclear Receptor Binding Assay for human Pregnane X Receptor (PXR) (AID 2283365).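 Further: a drop in FRET signal versus DMSO baseline means the compound binds.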 The method, boiled down:
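Read-out: TR-FRET, human PXR, 2 h post-dosing, cell-free. Loss of signal vs DMSO taken as binding activity; 25 uM primary, concentration series secondary.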

A further experiment concerns the target PGR (gene 5241) (UniProt P06401). Description: NVS_NR_hPR: NovaScreen (NVS) Nuclear Receptor Binding Assay for human Progestron Receptor (PR) (AID 2283360).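 Further: active means loss of bound radioligand signal versus DMSO baseline.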 The method, boiled down:
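T47D-derived receptor preparation, cell-free, with tritiated or iodinated radioligand displacement measured by scintillation 18 h post-dosing. Single 25 uM duplicate screen, then concentration series; signal loss relative to DMSO.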

The target in experiment [4] is rat Mineralocorticoid Receptor (MR), Nr3c2 (gene 25672) (UniProt P22199). As to the kind of experiment: NVS_NR_rMR: NovaScreen (NVS) Nuclear Receptor Binding Assay for rat Mineralocorticoid Receptor (MR) (AID 2283355). On the procedure:
NVS_NR_rMR is a biochemical, single-readout assay that uses extracted gene-proteins from Adrenalectomized rat brain supernatant in a tissue-based cell-free assay. Measurements were taken 24 hours after chemical dosing in a 96-well plate.NVS_NR_rMR is one of one assay component(s) measured or calculated from the NVS_NR_rMR assay. It is designed to make measurements of radioligand binding, a form of binding reporter, as detected with scintillation counting signals by Lysate-based radiodetection technology.Data from the assay component NVS_NR_rMR was analyzed into 1 assay endpoint. This assay endpoint, NVS_NR_rMR, was analyzed in the positive analysis fitting direction relative to DMSO as the negative control and baseline of activity. […] Furthermore, this assay endpoint can be referred to as a primary readout, because the performed assay has only produced 1 assay endpoint. […]
Binding assays used specific radioligands (tritiated, iodinated) with non-radioactive competitive displacement ligands in agonist or antagonist protocols (as indicated) and various reference compounds and inhibitors to titrate specific binding to receptors and transporters. Most enzyme assays (CYPs, kinases, phosphatases, proteases, HDACs) used recombinant protein and specific substrates (fluorescence mostly, some colorimetric and radioactive) and inhibitors, followed by a biochemical separation of substrate and product. […]

In experiment [5] the target is Glucocorticoid receptor (Homo sapiens) (UniProt P04150). Description: NVS_NR_hGR: NovaScreen (NVS) Nuclear Receptor Binding Assay for human Glucocorticoid Receptor (GR) (AID 2283363).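 On AC50: activity is loss of specific radioligand binding signal relative to DMSO.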 The method, boiled down: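 Compounds first tested in duplicate at 25 uM, actives followed up in concentration series. Binding to extracted GR protein measured as competitive radioligand displacement, filter scintillation read 16 h post-dosing, normalised to DMSO.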
Chain of Glucocorticoid receptor (Homo sapiens) (P04150 whole entry, looked up): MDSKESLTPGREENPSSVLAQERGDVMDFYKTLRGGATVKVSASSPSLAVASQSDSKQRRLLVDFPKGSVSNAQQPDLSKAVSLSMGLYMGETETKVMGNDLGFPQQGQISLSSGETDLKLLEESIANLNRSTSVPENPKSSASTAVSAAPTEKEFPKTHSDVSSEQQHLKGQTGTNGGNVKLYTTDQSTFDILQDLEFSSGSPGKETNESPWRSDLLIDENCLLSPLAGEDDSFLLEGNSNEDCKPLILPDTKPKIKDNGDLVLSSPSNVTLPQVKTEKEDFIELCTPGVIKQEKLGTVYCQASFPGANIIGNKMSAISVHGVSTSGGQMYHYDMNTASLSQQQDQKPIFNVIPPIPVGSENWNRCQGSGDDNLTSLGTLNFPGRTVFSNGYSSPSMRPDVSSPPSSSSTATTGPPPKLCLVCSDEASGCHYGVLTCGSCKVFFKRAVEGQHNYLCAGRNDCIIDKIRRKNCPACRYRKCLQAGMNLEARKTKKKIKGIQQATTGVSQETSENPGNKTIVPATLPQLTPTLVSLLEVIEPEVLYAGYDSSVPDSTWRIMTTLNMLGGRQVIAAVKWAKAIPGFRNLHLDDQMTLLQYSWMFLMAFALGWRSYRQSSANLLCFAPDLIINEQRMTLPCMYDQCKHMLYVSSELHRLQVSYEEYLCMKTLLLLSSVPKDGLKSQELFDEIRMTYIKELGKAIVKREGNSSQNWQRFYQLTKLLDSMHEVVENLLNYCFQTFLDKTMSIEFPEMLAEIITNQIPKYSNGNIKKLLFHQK

Experiment [6] concerns the target human Thyroid Receptor Alpha (TRa), THRA (gene 7067) (UniProt P10827). Description: NVS_NR_hTRa_Antagonist: NovaScreen (NVS) Nuclear Receptor Binding Assay for human Thyroid Receptor Alpha Antagonism (TRa) (AID 2283362). In a few lines:
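In this biochemical format, receptor protein is dosed with chemical and read after 1 hour via AlphaLISA. Decreases from the DMSO baseline indicate antagonist activity; screening used 25 uM in duplicate before concentration-response confirmation.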

For experiment [7], the target named is Retinoic acid receptor alpha (Homo sapiens) (UniProt P10276). As to the kind of experiment: NVS_NR_hRAR_Antagonist: NovaScreen (NVS) Nuclear Receptor Binding Assay for human Retinoic Acid Alpha Receptor Antagonism (RAR) (AID 2283358). The method, boiled down:
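RARalpha antagonism was read by TR-FRET as loss of binding signal versus DMSO, 2 h after chemical addition, in a biochemical format. Single-concentration duplicates (25 uM) were run first, and actives were retested in concentration series.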

Experiment [8] deals with Androgen Receptor/SRC-1 Co-activator, AR (gene 367) (UniProt P10275). As to the kind of experiment: OT_AR_ARSRC1_0480: Odyssey Thera (OT) 8-hour HEK293T Protein-Complementation Assay for Androgen Receptor/SRC-1 Co-activator (AID 2283354).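 Further: hits raise the complementation signal above DMSO so AC50 marks enhancers.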 In a few lines: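 Reconstituted split-Venus YFP signal from AR–SRC-1 interaction, read by imaging 8 h post-dose in stable HEK293T lines. The 488 nm nucleus-to-cytoplasm ratio (≥400 cells/image) was fitted upward against DMSO.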
Chain of Androgen Receptor/SRC-1 Co-activator, AR (gene 367) (P10275 whole entry, looked up): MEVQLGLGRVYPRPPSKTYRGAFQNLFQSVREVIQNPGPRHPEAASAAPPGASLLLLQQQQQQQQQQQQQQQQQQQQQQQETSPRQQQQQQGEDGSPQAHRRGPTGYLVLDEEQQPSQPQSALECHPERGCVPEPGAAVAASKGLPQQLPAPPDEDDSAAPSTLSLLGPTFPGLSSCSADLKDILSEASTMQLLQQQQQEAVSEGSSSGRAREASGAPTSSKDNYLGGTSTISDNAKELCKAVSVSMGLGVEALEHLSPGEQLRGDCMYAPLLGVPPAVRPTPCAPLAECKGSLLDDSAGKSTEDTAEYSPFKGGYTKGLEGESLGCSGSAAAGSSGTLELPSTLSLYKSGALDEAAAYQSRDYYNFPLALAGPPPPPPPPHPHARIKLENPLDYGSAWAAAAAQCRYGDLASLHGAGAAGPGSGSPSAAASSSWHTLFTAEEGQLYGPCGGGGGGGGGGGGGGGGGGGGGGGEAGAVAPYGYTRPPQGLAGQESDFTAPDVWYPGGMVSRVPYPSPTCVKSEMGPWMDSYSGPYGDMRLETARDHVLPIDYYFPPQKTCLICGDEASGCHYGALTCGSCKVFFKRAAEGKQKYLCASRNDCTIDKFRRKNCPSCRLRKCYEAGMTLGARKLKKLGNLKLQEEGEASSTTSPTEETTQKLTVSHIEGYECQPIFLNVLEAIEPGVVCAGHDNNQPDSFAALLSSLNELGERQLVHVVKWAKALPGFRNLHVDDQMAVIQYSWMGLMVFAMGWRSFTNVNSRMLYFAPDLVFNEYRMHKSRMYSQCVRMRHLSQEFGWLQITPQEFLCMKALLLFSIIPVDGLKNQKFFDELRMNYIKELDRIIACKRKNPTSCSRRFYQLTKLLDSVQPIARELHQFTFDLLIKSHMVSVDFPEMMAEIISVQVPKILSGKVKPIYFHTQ

Experiment [9] has as its target Retinoic acid receptor alpha (Homo sapiens) (UniProt P10276). Description: NVS_NR_hRARa_Agonist: NovaScreen (NVS) Nuclear Receptor Binding Assay for human Retinoic Acid Alpha Receptor Agonism (RAR) (AID 2283361). The method, boiled down:
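Agonist-mode TR-FRET binding format using extracted protein, measured at 2 h post-dosing. Initial duplicate single-point screen at 25 uM preceded concentration series for actives; activity was normalized to DMSO baseline.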

Chain of PGR (gene 5241) (P06401 whole entry, looked up): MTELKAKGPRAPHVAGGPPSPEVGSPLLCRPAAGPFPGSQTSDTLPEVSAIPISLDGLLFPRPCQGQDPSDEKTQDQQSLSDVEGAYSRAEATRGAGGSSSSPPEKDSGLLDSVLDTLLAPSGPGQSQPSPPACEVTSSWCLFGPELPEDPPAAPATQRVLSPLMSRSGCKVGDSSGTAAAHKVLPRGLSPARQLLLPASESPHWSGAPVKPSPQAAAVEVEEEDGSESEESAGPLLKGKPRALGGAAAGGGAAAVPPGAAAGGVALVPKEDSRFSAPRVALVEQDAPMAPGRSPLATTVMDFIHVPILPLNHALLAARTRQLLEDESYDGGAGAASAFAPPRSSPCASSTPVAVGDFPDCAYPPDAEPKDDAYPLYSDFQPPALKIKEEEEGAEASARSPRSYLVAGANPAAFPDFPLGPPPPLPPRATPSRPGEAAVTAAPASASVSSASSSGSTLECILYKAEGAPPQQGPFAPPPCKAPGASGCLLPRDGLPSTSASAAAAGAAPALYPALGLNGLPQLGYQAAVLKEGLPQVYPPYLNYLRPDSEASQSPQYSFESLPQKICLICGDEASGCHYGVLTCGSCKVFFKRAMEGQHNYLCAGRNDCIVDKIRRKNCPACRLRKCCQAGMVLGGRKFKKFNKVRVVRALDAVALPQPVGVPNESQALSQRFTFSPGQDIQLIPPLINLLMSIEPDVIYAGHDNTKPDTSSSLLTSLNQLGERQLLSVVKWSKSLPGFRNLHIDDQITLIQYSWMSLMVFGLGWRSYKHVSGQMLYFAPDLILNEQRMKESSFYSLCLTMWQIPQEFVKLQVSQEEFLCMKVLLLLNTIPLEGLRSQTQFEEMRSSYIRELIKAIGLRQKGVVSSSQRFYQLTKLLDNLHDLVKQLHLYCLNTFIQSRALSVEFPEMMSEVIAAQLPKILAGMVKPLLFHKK
Chain of Estrogen receptor beta (Homo sapiens) (Q92731 whole entry, looked up, the tested form may be a part): as the sequence (Q92731 whole entry, looked up, the tested form may be a part) above
Chain of Retinoic acid receptor alpha (Homo sapiens) (P10276 whole entry, looked up): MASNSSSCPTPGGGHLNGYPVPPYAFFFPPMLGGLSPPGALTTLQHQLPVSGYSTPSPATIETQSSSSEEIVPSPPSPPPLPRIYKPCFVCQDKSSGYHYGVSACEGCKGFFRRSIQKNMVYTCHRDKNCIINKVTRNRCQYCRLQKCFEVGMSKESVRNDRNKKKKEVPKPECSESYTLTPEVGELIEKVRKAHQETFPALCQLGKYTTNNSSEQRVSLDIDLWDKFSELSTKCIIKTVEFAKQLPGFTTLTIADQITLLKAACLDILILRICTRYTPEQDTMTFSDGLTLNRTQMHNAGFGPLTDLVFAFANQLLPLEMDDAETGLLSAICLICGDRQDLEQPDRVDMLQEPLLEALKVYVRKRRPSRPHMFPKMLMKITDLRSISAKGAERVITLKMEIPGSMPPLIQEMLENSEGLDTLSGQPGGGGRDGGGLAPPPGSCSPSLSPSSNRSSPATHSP
Chain of Nuclear receptor subfamily 1 group I member 2 (Homo sapiens) (O75469 whole entry, looked up): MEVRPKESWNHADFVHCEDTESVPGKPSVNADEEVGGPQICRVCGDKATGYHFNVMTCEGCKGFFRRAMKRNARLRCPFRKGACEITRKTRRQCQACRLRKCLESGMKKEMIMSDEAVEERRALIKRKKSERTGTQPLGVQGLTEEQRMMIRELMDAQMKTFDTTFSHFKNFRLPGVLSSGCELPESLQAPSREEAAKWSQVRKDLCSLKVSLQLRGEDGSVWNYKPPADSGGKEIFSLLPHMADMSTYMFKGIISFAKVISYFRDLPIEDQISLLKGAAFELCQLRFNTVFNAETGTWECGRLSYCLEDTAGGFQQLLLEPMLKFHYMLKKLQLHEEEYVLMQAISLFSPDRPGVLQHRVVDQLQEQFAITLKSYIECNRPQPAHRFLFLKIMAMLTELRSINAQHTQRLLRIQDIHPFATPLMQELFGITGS

Consider `COC(=O)c1ccccc1O`, for which the outcome in experiment [1], in [2] and in experiment [3] was inactive.

Turning to `O=c1n(CC2CO2)c(=O)n(CC2CO2)c(=O)n1CC1CO1` (stereo unspecified), the outcome in experiment [1] and in [2] was inactive.

On to `O=c1[nH]c2ccc(S(=O)CCN3CCC(Cc4ccc(F)cc4)CC3)cc2o1` (stereo unspecified), for which the result (in [1]; with PGR (gene 5241)) was inactive.

`O=P(OC(CCl)CCl)(OC(CCl)CCl)OC(CCl)CCl`: the compound was called inactive in experiment [4], in experiment [1] and in experiment [2]. For the same compound, the concentration at half-maximal activity (AC50) is 5.78 µM (active) in the experiment with PGR (gene 5241) and 15.5 µM (active) in experiment [5].

`Cn1c(=O)cc(Oc2ccc(F)cc2F)c2cnc(NCC(C)(C)O)nc21`: the values for the AC50 in experiment [1] and in experiment [5] were 50 µM (active) and 2.48 µM (active), respectively. Besides, the compound was classed as inactive in experiment [2].

For `Cn1cnc([N+](=O)[O-])c1Sc1ncnc2nc[nH]c12`, the outcome in experiment [1], in experiment [2] and in [6] was inactive.

For the compound `CCn1nc(Cc2ccccc2)cc1C1CCN(C[C@H]2C[C@H](N(C)[C@@H](C(=O)O)C(C)C)C[C@@H]2c2cccc(F)c2)CC1`, the result in experiment [1], in experiment [2], in [7] and in experiment [5] was inactive.

Turning to `CCNc1ccccc1`, the compound was called inactive in experiment [8] and in [2].

Regarding `CC1(C)C(=O)N(Br)C(=O)N1Br`, the compound was classed as inactive in [8], in experiment [2] and in [3].

For the compound `CC/C(=C\C(=N/O)C(N)=O)C(C)[N+](=O)[O-]` (stereo unspecified), the result in [1] and in experiment [2] was inactive.

For `CC(C)=CCCC(C)CCO` (stereo unspecified), the compound was called inactive in experiment [8], in experiment [1] and in experiment [2].

In the case of `CC(C)CCO`, the result in experiment [1] and in experiment [2] was inactive.

On to `CN(C)c1ccc(N=NS(=O)(=O)O)cc1`, for which the call in experiment [8] was inactive.

In the case of `CCCC(=O)OCC`, the result in experiment [1] and in experiment [2] was inactive.

For `Cc1ccc(O)cc1`, the compound was called inactive in [8] and in experiment [2].

Regarding `O=C(O)c1cccc(N(Cc2cccnc2)c2ccc(OC(F)F)c(OC(F)F)c2)c1`, the compound was called inactive in [8] and in experiment [2]. Also, the concentration at half-maximal activity (AC50) in the experiment with PGR (gene 5241) is 4.96 µM (active).

As to `CCOc1cccc(-n2cc(C(=O)N3CCN(c4cc(C(=O)O)c5ccccc5c4)CC3)nc2-c2ccc(C)cc2)c1`, the call in experiment [8] and in experiment [2] was inactive. The half-maximal activity concentration (AC50) in [9] is 16.2 µM (active); in experiment [5], 14.6 µM (active).
